# Compounds without any hit were thinned out: in the full panel of roughly 83,000, 20% have a hit.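 Cell lines were cultured in 96-well plates, exposed to a single compound concentration, and assessed for percent growth 48 hours later.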 Values without a mark were called inactive. The source made the active and inactive calls. The calls were made as follows: active = growth percent below 10; inactive = the rest.
# How the values were obtained:
# Assay in all cases: NCI-60 one-dose screen, 48 h (100 = growth as untreated, 0 = no growth, -100 = all killed)
# Conditions in all cases: 10 µM unless noted
# HCT-15 colon = test system: HCT-15 colon
# HT29 colon = test system: HT29 colon
# SNB-75 CNS = test system: SNB-75 CNS
# SNB-19 CNS = test system: SNB-19 CNS
# U251 CNS = test system: U251 CNS
# PC-3 prostate = test system: PC-3 prostate
# SK-MEL-5 melanoma = test system: SK-MEL-5 melanoma
# UACC-62 melanoma = test system: UACC-62 melanoma
# LOX IMVI melanoma = test system: LOX IMVI melanoma
# SK-MEL-28 melanoma = test system: SK-MEL-28 melanoma
# SK-MEL-2 melanoma = test system: SK-MEL-2 melanoma
# EKVX NSCLC = test system: EKVX NSCLC
# SN12C renal = test system: SN12C renal
# UO-31 renal = test system: UO-31 renal
# TK-10 renal = test system: TK-10 renal
# ACHN renal = test system: ACHN renal
# CAKI-1 renal = test system: CAKI-1 renal
# A498 renal = test system: A498 renal
# CCRF-CEM leukemia = test system: CCRF-CEM leukemia
# MOLT-4 leukemia = test system: MOLT-4 leukemia
SMILES,growth (HCT-15 colon) [%],growth (HT29 colon),growth (SNB-75 CNS),growth (SNB-19 CNS) [%],growth (U251 CNS),growth (PC-3 prostate),growth (SK-MEL-5 melanoma) [%],growth (UACC-62 melanoma) [%],growth (LOX IMVI melanoma),growth (SK-MEL-28 melanoma) [%],growth (SK-MEL-2 melanoma) [%],growth (EKVX NSCLC) [%],growth (SN12C renal) [%],growth (UO-31 renal) [%],growth (TK-10 renal),growth (ACHN renal) [%],growth (CAKI-1 renal) [%],growth (A498 renal) [%],growth (CCRF-CEM leukemia),growth (MOLT-4 leukemia)
NS(=O)(=O)c1ccc(CCn2c(SCC(=O)c3ccc(Cl)cc3)nc3ccccc3c2=O)cc1,98.2,102%,90.2%,102,109%,98.2%,104,98.9,96.8%,113,107,98.9,101,84.5,97.2%,99.9,89.7,99.2,97.8%,97.6%
O=C(N/N=C/c1cc2ccccc2n2nnnc12)Nc1ccccc1,98.3,97.2%,103%,97.1,104%,101%,101,100,108%,113,105,98,100,94.1,101%,108,94.5,–,103%,–
[O-][n+]1c(Cl)cc(Cl)c2ccccc21,99.8,122%,101%,102,92.9%,81.2%,109,98.9,97.4%,104,123,76.9,101,78.5,125%,99.5,92.6,73.2,87.5%,88.7%
Cc1cccc(NC(=O)Nc2ccc(-c3ccc4c(c3)NC(=O)/C4=C\c3ccc[nH]3)cc2)c1,66.9,99.4%,81.7%,90.2,74.7%,94%,100,98.1,78.7%,95.9,111,46.5,100,70.3,93.3%,91.1,82.6,–,30.1%,–
CCN1Cc2nc3sc(C)c(C)c3c(=O)n2C=C1C,49.7,22.1%,88%,49.4,24.3%,-6.34% (active),78.7,46.9,53.5%,67.3,91.9,59.8,57.1,34.4,87.5%,65.3,61.6,108,–,-3.45% (active)
CC1(C)CC[C@]2(C(=O)O)CC[C@]3(C)C(=CC[C@@H]4[C@@]5(C)Cc6c([nH]c7ccccc67)C(C)(C)[C@@H]5CC[C@]43C)[C@@H]2C1,21.3,27.2%,49.4%,60,25.7%,42.7%,73.7,63.7,40.3%,83.2,72.6,34.3,42.8,32.7,31.3%,18.2,17.5,–,30.6%,32.3%
N=C1C(c2nc3ccccc3s2)=C(O)CN1c1cc(Cl)cc(Cl)c1,38.6,82.6%,128%,95.2,64.7%,26.1%,88.9,78.1,67%,120,105,82.4,86.2,60.2,115%,73.4,78,98.5,–,29.4%
Cn1ccnc1C(=O)/C=C/c1ccc(CC(=O)NC2CCCCC2)cc1,33.1,15.3%,3.39% (active),46.2,31.4%,59.7%,71.3,73.4,44.5%,92.3,108,77.4,61.2,60.4,94.8%,81.3,66.9,–,33.5%,67.7%
O=C(CCN1CCCC1)Nc1ccc2c(NCCCc3ccccc3)c3ccccc3nc2c1,36.3,3.74% (active),23%,24.6,-58.9% (active),-0.52% (active),67.4,43.5,-87% (active),66.1,38.9,40.8,14,31.8,5% (active),33.1,27.5,–,-11.8% (active),–
O=S(=O)(NCCNc1nccc(-c2c(-c3cccc(O)c3)nc3occn23)n1)c1ccc(C(F)(F)F)cc1,108,72.9%,92.5%,115,104%,99.7%,55.7,26.7,75.1%,58.3,93.7,105,102,93.9,137%,84.4,69.6,–,106%,111%
O=C(/C=C(/C=C/c1coc2ccccc12)OB(F)F)/C=C/c1coc2ccccc12,95.1,100%,98%,89.1,84.6%,86.2%,105,88.9,84.9%,101,91.6,108,97.4,87.7,117%,101,105,–,72.6%,85.5%
COC(=O)CNC(=O)[C@]12CCC(C)(C)C[C@H]1C1=CC[C@@H]3[C@@]4(C)Cc5c([nH]c6ccccc56)C(C)(C)[C@@H]4CC[C@@]3(C)[C@]1(C)CC2,87.7,81%,87.6%,92.2,82.3%,74.4%,98.1,81.7,94%,96.7,77.3,88.6,89.8,65.3,90.3%,49.1,71.2,–,87.3%,63.6%
O=C(NCCNc1nccc(-c2c(-c3cccc(F)c3)nc3sccn23)n1)c1ccc(Cl)cc1,40.1,35.2%,63.5%,71.9,66.1%,72.5%,33.6,14.7,43.4%,64.9,62.5,63.2,52.5,28.1,75.4%,34.2,41.5,–,58.2%,65.7%
O=C(/C(=C/c1ccc([N+](=O)[O-])cc1)SCc1ccc(F)cc1)c1ccc(F)cc1,37.2,22%,96.8%,68.4,37.5%,78.3%,95.4,63.7,32%,103,90.4,101,82.4,54.3,79.4%,91.1,75.2,79.4,7.75% (active),21.9%
O=C(Nc1cccc(C(=O)N2CCc3ccc(Cl)cc32)c1)c1ccco1,24.2,15.9%,0.916% (active),37.6,36.7%,69.7%,24.3,36.3,35.9%,59.9,25.8,54.1,49.6,45.1,77.6%,48.2,29.6,–,29.4%,–
O=C(CSc1nc2sc3c(c2c(=O)n1-c1ccc(Cl)cc1)CCCC3)Nc1nc(-c2cccc(Br)c2)cs1,87.8,61.7%,41.7%,84.8,78.8%,57.5%,82.8,85.1,84.3%,84.4,97,75,79.5,74.6,113%,91.1,49,–,87.7%,–
